Data: PubChem BioAssay (Tox21)
Records with an inconclusive call do not appear. Where a call stands in place of a potency, no number is given. The source made the active and inactive calls. Calls come from the whole dose curve.

Biological target: 5-hydroxytryptamine receptor 2A (Homo sapiens) (UniProt P28223)
Experiment: 5-hydroxytryptamine receptor 2A (HTR2A) small molecule antagonists, cell-based qHTS assay (AID 1963586); note: nearly all actives have a fitted effect of over 45% in size
Conditions: HTR2A-CHO cells, DOI-induced calcium flux, fluorescence; series mostly up to 61.5 µM
Excerpt: National Center for Advancing Translational Sciences [NCATS]
Division of Preclinical Innovation [DPI]
U.S. Environmental Protection Agency [EPA]
National Institutes of Environmental Health Sciences [NIEHS]
National Toxicology Program [NTP]
U.S. Food and Drug Administration [FDA]
The HTR2A receptor is a subtype of the 5-HT2 receptor that belongs to the serotonin receptor family and is a G protein-coupled receptor (GPCR). The HTR2A-CHO cell line stably expressing human 5-hydroxytryptamine receptor 2A (HTR2A) can be used for screening antagonists of interactions between 5-HT2 and its ligands. The HTR2A-CHO calcium flux assay is a homogeneous fluorescence-based assay for detecting the intracellular calcium level using FDSS kinetic plate reader system.
Tox21 Assay Protocol Summary:
HTR2A-CHO cells were dispensed at 2000 cells/3uL/well in 1536-well black-clear bottom plates using a Multidrop Dispenser. After the assay plates were incubated at a 37 C/5% CO2 incubator for 18 h, 3 uL of Dye Loading Buffer was transferred to the assay plate by a Flying Reagent Dispenser. The assay plates were incubated at 37 C for 1h. For antagonist mode, 23 nL of compounds dissolved in DMSO, positive controls or DMSO only was transferred to the assay plate by a pin tool. After 5 min incubation at room temperature, 1.5 uL of 4-Iodo-2,5-dimethoxy-alpha-methylbenzeneethanamine hydrochloride (DOI) at 4nM was added to each well. The fluorescence intensity in the plates was measured using FDSS 7000EX kinetic plate reader for 3 min at 1 sec intervals.
Potency is the fitted concentration of half-maximal effect.

Chain of 5-hydroxytryptamine receptor 2A (Homo sapiens) (P28223 whole entry, looked up): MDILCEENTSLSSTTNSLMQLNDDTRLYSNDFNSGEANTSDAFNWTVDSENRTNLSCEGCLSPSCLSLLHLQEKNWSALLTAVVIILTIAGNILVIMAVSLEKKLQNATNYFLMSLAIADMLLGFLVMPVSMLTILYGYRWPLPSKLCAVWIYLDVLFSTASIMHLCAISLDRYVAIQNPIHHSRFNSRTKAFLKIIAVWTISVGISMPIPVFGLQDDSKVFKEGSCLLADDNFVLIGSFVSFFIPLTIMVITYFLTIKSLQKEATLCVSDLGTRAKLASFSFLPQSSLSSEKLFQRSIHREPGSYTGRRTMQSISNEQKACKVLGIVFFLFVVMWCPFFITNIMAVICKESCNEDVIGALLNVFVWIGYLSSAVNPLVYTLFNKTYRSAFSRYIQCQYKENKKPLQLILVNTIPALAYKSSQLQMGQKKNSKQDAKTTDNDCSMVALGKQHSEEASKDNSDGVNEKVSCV

Compound | Potency | activity, negative = inhibition
O=C(CCC1CCN(Cc2ccccc2)CC1)c1ccc2c(c1)NCCCC2 | 2590 nM (active) | –
N[C@H]1C(O)O[C@H](CO)[C@H](O)[C@@H]1O (stereo not given in full) | inactive | –
COCCOCC(OC)OC | inactive | –
CC1CCc2cc(F)cc3c(=O)c(C(=O)O)cn1c23 (stereo not given) | inactive | –
CC(C)(C)C(=O)C(=O)O | inactive | –
Cc1cccc(C)c1NC(=O)c1ccc(N)cc1 | inactive | –
CC(C)(C)NCCNC(C)(C)C | inactive | –
COCCOC(=O)C1=C(C)NC(C)=C(C(=O)OC/C=C/c2ccccc2)C1c1cccc([N+](=O)[O-])c1 (stereo not given) | inactive | –
NC[C@H]1O[C@H](O[C@H]2[C@H](O[C@@H]3O[C@H](CO)[C@@H](O)[C@H]3O)C(O)[C@H](N)C[C@@H]2N)[C@H](N)[C@@H](O)[C@@H]1O (stereo not given in full) | – | 2.42% [at 5.62 µM] (inactive)
CC(CC(=O)O)CC(C)(C)C (stereo not given) | inactive | –
CCC(=O)O[C@]1(C(=O)SCF)[C@H](C)C[C@H]2[C@@H]3C[C@H](F)C4=CC(=O)C=C[C@]4(C)[C@@]3(F)[C@@H](O)C[C@@]21C | inactive | –
CN1CCN(c2c(F)cc3c(=O)c(C(=O)O)cn4c3c2OCN4C)CC1 | – | -5.02% [at 12.7 µM] (inactive)
CC(C)C[P+](C)(CC(C)C)CC(C)C | inactive | –
Nc1c2c(nc3ccccc13)CCCC2O (stereo not given) | inactive | –
CCCCCCCCCCc1ccccc1 | inactive | –
NC(=O)Nc1ccc(Cl)c(Cl)c1 | inactive | –
CC(C)(C)C(=O)/C=C/c1ccc(Cl)cc1 | inactive | –
CCOC(=O)c1ccccc1 | inactive | –
CC1=NN(c2ccc(C(=O)O)cc2)C(=O)C1 | inactive | –
OCC(O)[C@@H](O)[C@H](O)[C@H](O)CO[C@H]1O[C@H](CO)[C@@H](O)[C@H](O)[C@H]1O (stereo not given in full) | inactive | –

Compound | Potency | activity, negative = inhibition
CCCCCCCCCI | inactive | –
CC/C=C\CC/C=C/C(OCC)OCC | inactive | –
O=C(O)CP(=O)(O)O | inactive | –
O=C(O)C(O)[C@H](O)[C@@H](O)[C@H](O)[C@H](O)CO (stereo not given in full) | inactive | –
Cc1cc(=O)oc2cc(O)cc(O)c12 | inactive | –
CC(=O)NCCCCCC(=O)O | inactive | –
CC(CN(C)C)C(C)(O)Cc1ccc(Cl)cc1 (stereo not given) | inactive | –
CCCCCCOC(=O)CCCCC(=O)OCCCCCC | inactive | –
Cc1cccc(N(C)C(=S)Oc2ccc3c(c2)CCC3)c1 | 1300 nM (active) | –
CC1=C(C(=O)OC(C)C)C(c2cccc([N+](=O)[O-])c2)C(C(=O)OC2CN(C(c3ccccc3)c3ccccc3)C2)=C(N)N1 (stereo not given) | inactive | –
O=C(Nc1ccccc1)c1cc([N+](=O)[O-])ccc1Cl | inactive | –
Nc1cccc(S(=O)(=O)c2cccc(N)c2)c1 | inactive | –
O=C(Nc1cccc2c(=O)cc(-c3nn[nH]n3)oc12)c1ccc(OCCCCc2ccccc2)cc1 | inactive | –
O=Cc1c2ccccc2c(Cl)c2ccccc12 | inactive | –
CN(C)CCCCl | inactive | –
C=C(C)C(=O)OC1CC(C)CC(C)(C)C1 (stereo not given) | inactive | –
CCCCC(=O)O[C@]1(C(=O)CO)[C@H](C)C[C@H]2[C@@H]3CCC4=CC(=O)C=C[C@]4(C)[C@@]3(F)[C@@H](O)C[C@@]21C | inactive | –
C=CCOC(=O)/C=C\C(=O)OCC=C | inactive | –
CC1c2ccccc2CN1NC(=O)c1ccc(Cl)c(S(N)(=O)=O)c1 (stereo not given) | inactive | –
CC1(C)CC(OC(=O)CCCCCCCCC(=O)OC2CC(C)(C)NC(C)(C)C2)CC(C)(C)N1 | – | -5.05% [at 12.7 µM] (inactive)
